{
  "source": "the supplement of paper PMC9950053",
  "note": "Structures can show the parent of a compound that is named as a salt.",
  "data": [
    {"test_system": "Danio rerio larvae (5 dpf)", "test": "startle (activity period 16 minus period 15, 20-s interval sound) minus DMSO control (percentage points); higher = stronger startle response than DMSO larvae", "conditions": "10 µM; exposure time: 3 h pre-incubation + 3 h imaging", "experimental": "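Wild-type 5 dpf zebrafish larvae (n=48 per drug, 96-well plates, 28.5 °C) were exposed to Tocris FDA-approved library compounds at 10 µM (0.1% DMSO) for 3 h before and 3 h during imaging. Images were taken every 6 s during visual and acoustic stimuli, and larvae were tracked with Z-LaP Tracker. Each measure is the treated-group mean minus the DMSO control mean (n=844), in percentage points. This mapping covers compounds with 5-character plate codes.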", "values": [
      {"compound": "OC(c1cc(C(F)(F)F)nc2c(C(F)(F)F)cccc12)C1CCCCN1", "note": "(configuration not stated) [Mefloquine hydrochloride]", "startle": -13.1},
      {"compound": "COc1cc(N)c(Cl)cc1C(=O)NC1CCN(CCCOc2ccc(F)cc2)CC1OC", "note": "(configuration not stated) [Cisapride]", "startle": -1.14},
      {"compound": "COc1cc([C@@H]2c3cc4c(cc3[C@@H](O[C@@H]3O[C@@H]5CO[C@@H](C)O[C@H]5[C@H](O)[C@H]3O)[C@H]3COC(=O)[C@H]23)OCO4)cc(OC)c1O", "note": "[Etoposide]", "startle": -0.943},
      {"compound": "CC(C)OC(=O)C(C)(C)Oc1ccc(C(=O)c2ccc(Cl)cc2)cc1", "note": "[Fenofibrate]", "startle": -5.75},
      {"compound": "C#CCN[C@@H]1CCc2ccccc21", "note": "[Rasagiline mesylate]", "startle": 3.19},
      {"compound": "Clc1ccc2nsnc2c1NC1=NCCN1", "note": "[Tizanidine hydrochloride]", "startle": -2.98},
      {"compound": "CN(C)C(=N)NC(=N)N", "note": "[Metformin hydrochloride]", "startle": -2.04},
      {"compound": "CCCc1nn(C)c2c(=O)[nH]c(-c3cc(S(=O)(=O)N4CCN(C)CC4)ccc3OCC)nc12", "note": "[Sildenafil citrate]", "startle": -1.15},
      {"compound": "CCc1nc(N)nc(N)c1-c1ccc(Cl)cc1", "note": "[Pyrimethamine]", "startle": 1.66},
      {"compound": "C[C@H]1O[C@H](O[C@H]2[C@H](O)[C@@H](O)[C@@H](O[C@H]3[C@H](O)[C@@H](O)C(O)O[C@@H]3CO)O[C@@H]2CO)[C@H](O)[C@@H](O)[C@@H]1N[C@H]1C=C(CO)[C@@H](O)[C@H](O)[C@H]1O", "note": "(some centres not stated) [Acarbose]", "startle": -7.07},
      {"compound": "O=c1n(CCCN2CCN(c3cccc(Cl)c3)CC2)nc2ccccn12", "note": "[Trazodone hydrochloride]", "startle": 3.18},
      {"compound": "COc1ccccc1Oc1c(NS(=O)(=O)c2ccc(C(C)(C)C)cc2)nc(-c2ncccn2)nc1OCCO", "note": "[Bosentan]", "startle": 7.41},
      {"compound": "N#C[C@@H]1C[C@@H]2C[C@@H]2N1C(=O)[C@@H](N)C12CC3CC(CC(O)(C3)C1)C2", "note": "[Saxagliptin hydrochloride]", "startle": 4.83},
      {"compound": "Cc1cc2c(s1)Nc1ccccc1N=C2N1CCN(C)CC1", "note": "[Olanzapine]", "startle": 2.27},
      {"compound": "CNS(=O)(=O)Cc1ccc2[nH]cc(CCN(C)C)c2c1", "note": "[Sumatriptan succinate]", "startle": 2.1},
      {"compound": "CCCCCCCN(CC)CCCC(O)c1ccc(NS(C)(=O)=O)cc1", "note": "(configuration not stated) [Ibutilide hemifumarate]", "startle": -4.59},
      {"compound": "CC(C)(C(=O)O)c1ccc(C(O)CCCN2CCC(C(O)(c3ccccc3)c3ccccc3)CC2)cc1", "note": "(configuration not stated) [Fexofenadine hydrochloride]", "startle": 3.14},
      {"compound": "COc1cc2nccc(Oc3ccc(NC(=O)C4(C(=O)Nc5ccc(F)cc5)CC4)cc3)c2cc1OC", "startle": -3.85},
      {"compound": "CC(C)COCC(CN(Cc1ccccc1)c1ccccc1)N1CCCC1", "note": "(configuration not stated) [Bepridil hydrochloride]", "startle": -3.27},
      {"compound": "O=C1CCc2ccc(OCCCCN3CCN(c4cccc(Cl)c4Cl)CC3)cc2N1", "note": "[Aripiprazole]", "startle": -3.31},
      {"compound": "O=C(O)C[C@H](O)C[C@H](O)/C=C/c1c(C2CC2)nc2ccccc2c1-c1ccc(F)cc1", "note": "[Pitavastatin calcium]", "startle": 2.76},
      {"compound": "CC(=O)Oc1cc2c(s1)CCN(C(C(=O)C1CC1)c1ccccc1F)C2", "note": "(configuration not stated) [Prasugrel]", "startle": -11.4},
      {"compound": "C[C@@H]1C[C@H]2[C@@H]3CCC4=CC(=O)C=C[C@]4(C)[C@@]3(F)[C@@H](O)C[C@]2(C)[C@@]1(O)C(=O)CO", "note": "[Dexamethasone]", "startle": -0.0968},
      {"compound": "CN(C)CCc1c[nH]c2ccc(C[C@H]3COC(=O)N3)cc12", "note": "[Zolmitriptan]", "startle": 2.75},
      {"compound": "NC(=O)OCC(COC(N)=O)c1ccccc1", "note": "[Felbamate]", "startle": 1.44},
      {"compound": "COc1ccccc1OCC(O)CN1CCN(CC(=O)Nc2c(C)cccc2C)CC1", "note": "(configuration not stated) [Ranolazine dihydrochloride]", "startle": 2.16},
      {"compound": "CNCc1ccc(-c2[nH]c3cc(F)cc4c3c2CCNC4=O)cc1", "note": "[Rucaparib camsylate]", "startle": -4.48},
      {"compound": "OCCN1C[C@H](O)[C@@H](O)[C@H](O)[C@H]1CO", "note": "[Miglitol]", "startle": -0.148},
      {"compound": "CN[C@H]1CC[C@@H](c2ccc(Cl)c(Cl)c2)c2ccccc21", "note": "[Sertraline hydrochloride]", "startle": 2.62},
      {"compound": "COCCc1ccc(OCC(O)CNC(C)C)cc1", "note": "(configuration not stated) [Metoprolol tartrate]", "startle": 4.47},
      {"compound": "NS(=O)(=O)c1cc2c(cc1Cl)NC(C1CC3C=CC1C3)NS2(=O)=O", "note": "(configuration not stated) [Cyclothiazide]", "startle": 1.22},
      {"compound": "OCc1cc(C(O)CNCCCCCCOCCCCc2ccccc2)ccc1O", "note": "(configuration not stated) [Salmeterol xinafoate]", "startle": -4.63},
      {"compound": "CNC(=O)c1cc(Oc2ccc(NC(=O)Nc3ccc(Cl)c(C(F)(F)F)c3)cc2)ccn1", "note": "[Sorafenib]", "startle": -3.34},
      {"compound": "CC(=O)Nc1ccc(O)cc1", "note": "[Acetaminophen]", "startle": 0.242},
      {"compound": "N#Cc1ccc2[nH]cc(CCCCN3CCN(c4ccc5oc(C(N)=O)cc5c4)CC3)c2c1", "note": "[Vilazodone hydrochloride]", "startle": -7.54},
      {"compound": "CCCC1O[C@@H]2C[C@H]3[C@@H]4CCC5=CC(=O)C=C[C@]5(C)[C@H]4[C@@H](O)C[C@]3(C)[C@]2(C(=O)CO)O1", "note": "(some centres not stated) [Budesonide]", "startle": -5.13},
      {"compound": "CC[C@H]1OC(=O)[C@H](C)[C@@H](O[C@H]2C[C@@](C)(OC)[C@@H](O)[C@H](C)O2)[C@H](C)[C@@H](O[C@@H]2O[C@H](C)C[C@H](N(C)C)[C@H]2O)[C@](C)(O)C[C@@H](C)CN(C)[C@H](C)[C@@H](O)[C@]1(C)O", "note": "[Azithromycin]", "startle": 2.55}
    ]}
  ]
}
